6 compounds from PubChem BioAssay can be followed below.

The source made the active and inactive calls.

The target in assay [1] is Albumin (Bos taurus) (UniProt P02769). As to the kind of experiment: bovine serum albumin binders on microarray, profiling panel, artefact control for SMM control protein annotation, biochemical, small-molecule microarray, Alexa647 label, 635/667 nm fluorescence (AID 1118).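 Further: score merges 667 nm emission intensity and signal-to-noise per printed compound spot.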 To be noted: BSA-A647 binding, fluorescence 635 nm, higher = more signal.
A short description of assay [2]: small-molecule microarray binders of probe aXIP, primary screen, biochemical, NeuroSMM set, 635/667 nm fluorescence (AID 1119).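 Further: probe is the protein aXip251-270 applied at 1 µg/mL to compound-printed slides; binding of probe to printed compounds measured as 667 nm fluorescence plus signal to noise.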 As to conditions: higher = more signal, called active from +8 up or from −8 down.
A short description of assay [3]: small-molecule binders of probe aNOTCH3, primary screen, biochemical, small-molecule microarray, 635/667 nm fluorescence (AID 1120).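 Further: probe is a biotin-tagged antibody raised against NOTCH3 rather than NOTCH3 protein; score merges spot fluorescence near 667 nm with spot signal to noise.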 To be noted: higher = more signal.
Assay [4] in a line: small-molecule binders of probe aNOTCH2, primary screen, biochemical, small-molecule microarray, 635/667 nm fluorescence (AID 1121).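 Further: score merges feature fluorescence read at 667 nm with its signal to noise.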 To be noted: higher = more signal.
For assay [5], the target named is Carbonic anhydrase 2 (Homo sapiens) (UniProt P00918). In words: CAII small-molecule binders, profiling panel, biochemical, small-molecule microarray, Alexa647-labelled CAII (AID 1122). To be noted: CAII-A647 binding fluorescence, higher = more signal.
A short description of assay [6]: COS7 lysate on small-molecule microarray, probe aHis, 635 nm (AID 1123).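 Further: z-score combines 667nm fluorescence intensity with signal-to-noise per printed compound spot.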 As to conditions: COS7 cell lysate, fluorescence, higher = more signal.
The nature of assay [7]: compound binding in COS7 lysate, probe aLAP1, primary screen, cell lysate, small-molecule microarray (AID 1124).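 Further: lysate comes from COS7 cells expressing LAP1 and is applied at 0.3 µg/mL; score merges spot fluorescence near 667 nm with signal-to-noise over triplicate slides.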 To be noted: probe aLAP1, fluorescence, higher = more signal.
The test system of assay [8] is Sam68 (KHDRBS1). As to the kind of experiment: Sam68 small-molecule binders, primary screen, biochemical, small-molecule microarray, 635 nm fluorescence (AID 1125).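 Further: score merges 667 nm channel intensity with signal to noise over triplicate slides.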 To be noted: small-molecule microarray binding, higher = more signal.
The test system of assay [9] is Chordin-like protein 2 (CHRDL2). In words: CHRDL2 small-molecule binders, primary screen, biochemical, small-molecule microarray, 635 nm fluorescence (AID 1126).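 Further: printed compound slides probed with Chrdl2 protein at 4 µg/mL for 1 h at 4 C; score merges 667 nm emission intensity with signal to noise over three replicate slides.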 As to conditions: small-molecule microarray binding, fluorescence 635 nm; higher = more signal.
Assay [10] has as its target Concanavalin-A (Canavalia ensiformis) (UniProt P02866). As to the kind of experiment: ConA small-molecule binders, primary screen, artefact control for SMM control protein annotation, biochemical, small-molecule microarray, Alexa647 label, 635 nm (AID 1127).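 Further: z combines 667 nm emission intensity with signal-to-noise across three replicate slides.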 As to conditions: ConA-A647 binding fluorescence, higher = more signal.
Assay [11] is described as follows: anti-His antibody binders, primary screen, artefact control for SMM control protein annotation, biochemical, small-molecule microarray, 635 nm fluorescence (AID 1128).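 Further: score merges feature fluorescence with signal-to-noise for each printed compound spot.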 As to conditions: anti-His Alexa647 antibody binding, higher = more signal.
The test system of assay [12] is Human papillomavirus type 1a E7 protein (residues 1-88). As to the kind of experiment: HPV1a E7 small-molecule binders, primary screen, biochemical, small-molecule microarray, residues 1-88, 635 nm (AID 1129). To be noted: small-molecule microarray binding, fluorescence 635 nm; higher = more signal.
The target of assay [13] is Focal adhesion kinase 1 (Homo sapiens) (UniProt Q05397). In words: small-molecule microarray binders of FAK, primary screen, biochemical, 635/667 nm fluorescence, BSA, DTT (AID 1130).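 Further: composite of spot emission at 667 nm and signal to noise over triplicate slides.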 As to conditions: PTK2 binding, 635 nm fluorescence, higher = more signal.
For assay [14], the system named is Fibrinogen (Alexa647-labelled). As to the kind of experiment: fibrinogen binders on compound microarrays, profiling panel, artefact control for SMM control-protein annotation, biochemical, small-molecule microarray, 635/667 nm fluorescence (AID 1131).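 Further: z-score merges 667 nm fluorescence with per-spot signal-to-noise over triplicate slides.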 As to conditions: fibrinogen-A647 binding fluorescence, higher = more signal.
The target of assay [15] is Follistatin (Homo sapiens) (UniProt P19883). As to the kind of experiment: follistatin binders on small-molecule microarrays, primary screen, biochemical, small-molecule microarray, 635/667 nm fluorescence (AID 1132). To be noted: FST binding, 635 nm fluorescence, higher = more signal.
The target in assay [16] is Fibroblast growth factor 2 (Homo sapiens) (UniProt P09038). In words: FGF2 binders on small-molecule microarrays, primary screen, biochemical, small-molecule microarray, 635/667 nm fluorescence (AID 1133). To be noted: small-molecule microarray binding, FGF2, fluorescence 635/667; higher = more signal.
Assay [17] is described as follows: mitochondrial membrane potential change in A549 cells, profiling panel, cell-based, JC-1 fluorescence, basal, 24 h, 100 nL (AID 1138).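 Further: A549 lung adenocarcinoma cells under basal conditions with no added stimulus; test concentration not given here.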 As to conditions: higher = more signal.
Assay [18] concerns Lefty1. In words: Lefty1 binders on small-molecule microarrays, primary screen, biochemical, small-molecule microarray, 635/667 nm fluorescence (AID 1139). As to conditions: small-molecule microarray binding, fluorescence 635/667; higher = more signal.
Assay [19] concerns wheat germ agglutinin (Triticum aestivum), Alexa647-labelled. As to the kind of experiment: wheat germ agglutinin binders on compound microarrays, profiling panel, artefact control for SMM control-protein annotation, biochemical, small-molecule microarray, 635/667 nm fluorescence (AID 1140).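 Further: score merges 667 nm feature emission with signal to noise over triplicate slides.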 To be noted: WGA-A647 binding, 635 nm fluorescence, higher = more signal.
Assay [20] deals with Luciferin 4-monooxygenase (Photinus pyralis) (UniProt P08659). As to the kind of experiment: firefly luciferase enzyme inhibitors, primary screen, biochemical, luminescence, purified enzyme, 2006 set (AID 1141).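 Further: cell-free assay with purified firefly luciferase at 100 ng per well in PBS; test concentration not given here.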 As to conditions: SteadyGlo luminescence, 30 min, higher = more signal, called active from +8 up or from −8 down.
Sequence of Luciferin 4-monooxygenase (Photinus pyralis) (P08659 whole entry, looked up): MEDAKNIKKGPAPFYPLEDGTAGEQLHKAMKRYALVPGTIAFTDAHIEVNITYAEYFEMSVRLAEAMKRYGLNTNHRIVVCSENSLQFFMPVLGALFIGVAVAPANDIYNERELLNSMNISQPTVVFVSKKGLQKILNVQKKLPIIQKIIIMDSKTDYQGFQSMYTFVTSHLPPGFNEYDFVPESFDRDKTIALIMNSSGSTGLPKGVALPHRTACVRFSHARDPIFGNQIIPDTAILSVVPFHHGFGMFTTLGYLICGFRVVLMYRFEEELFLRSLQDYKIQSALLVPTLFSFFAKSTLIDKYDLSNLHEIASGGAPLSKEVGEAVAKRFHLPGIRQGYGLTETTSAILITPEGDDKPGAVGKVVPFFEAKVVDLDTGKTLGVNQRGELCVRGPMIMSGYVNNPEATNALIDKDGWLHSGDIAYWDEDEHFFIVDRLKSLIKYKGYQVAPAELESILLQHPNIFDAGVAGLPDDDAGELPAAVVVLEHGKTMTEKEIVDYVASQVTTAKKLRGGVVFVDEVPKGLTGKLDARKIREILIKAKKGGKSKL

Sequence of Follistatin (Homo sapiens) (P19883 whole entry, looked up): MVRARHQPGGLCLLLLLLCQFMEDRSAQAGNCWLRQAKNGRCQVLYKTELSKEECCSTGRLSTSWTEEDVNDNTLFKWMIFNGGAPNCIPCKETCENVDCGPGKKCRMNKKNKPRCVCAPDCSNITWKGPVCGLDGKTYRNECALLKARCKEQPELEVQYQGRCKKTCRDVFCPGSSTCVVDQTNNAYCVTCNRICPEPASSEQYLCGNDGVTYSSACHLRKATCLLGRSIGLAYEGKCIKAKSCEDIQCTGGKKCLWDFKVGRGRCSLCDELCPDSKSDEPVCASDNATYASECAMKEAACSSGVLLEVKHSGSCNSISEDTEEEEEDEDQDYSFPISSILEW
Sequence of Fibroblast growth factor 2 (Homo sapiens) (P09038 whole entry, looked up): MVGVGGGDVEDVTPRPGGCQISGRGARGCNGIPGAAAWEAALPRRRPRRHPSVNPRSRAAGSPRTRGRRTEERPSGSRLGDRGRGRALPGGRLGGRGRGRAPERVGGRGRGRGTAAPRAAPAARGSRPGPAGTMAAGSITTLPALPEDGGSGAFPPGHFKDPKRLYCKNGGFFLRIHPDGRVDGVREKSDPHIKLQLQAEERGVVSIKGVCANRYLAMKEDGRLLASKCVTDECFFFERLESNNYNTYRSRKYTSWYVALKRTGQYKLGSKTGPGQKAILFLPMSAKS
Sequence of Focal adhesion kinase 1 (Homo sapiens) (Q05397 whole entry, looked up): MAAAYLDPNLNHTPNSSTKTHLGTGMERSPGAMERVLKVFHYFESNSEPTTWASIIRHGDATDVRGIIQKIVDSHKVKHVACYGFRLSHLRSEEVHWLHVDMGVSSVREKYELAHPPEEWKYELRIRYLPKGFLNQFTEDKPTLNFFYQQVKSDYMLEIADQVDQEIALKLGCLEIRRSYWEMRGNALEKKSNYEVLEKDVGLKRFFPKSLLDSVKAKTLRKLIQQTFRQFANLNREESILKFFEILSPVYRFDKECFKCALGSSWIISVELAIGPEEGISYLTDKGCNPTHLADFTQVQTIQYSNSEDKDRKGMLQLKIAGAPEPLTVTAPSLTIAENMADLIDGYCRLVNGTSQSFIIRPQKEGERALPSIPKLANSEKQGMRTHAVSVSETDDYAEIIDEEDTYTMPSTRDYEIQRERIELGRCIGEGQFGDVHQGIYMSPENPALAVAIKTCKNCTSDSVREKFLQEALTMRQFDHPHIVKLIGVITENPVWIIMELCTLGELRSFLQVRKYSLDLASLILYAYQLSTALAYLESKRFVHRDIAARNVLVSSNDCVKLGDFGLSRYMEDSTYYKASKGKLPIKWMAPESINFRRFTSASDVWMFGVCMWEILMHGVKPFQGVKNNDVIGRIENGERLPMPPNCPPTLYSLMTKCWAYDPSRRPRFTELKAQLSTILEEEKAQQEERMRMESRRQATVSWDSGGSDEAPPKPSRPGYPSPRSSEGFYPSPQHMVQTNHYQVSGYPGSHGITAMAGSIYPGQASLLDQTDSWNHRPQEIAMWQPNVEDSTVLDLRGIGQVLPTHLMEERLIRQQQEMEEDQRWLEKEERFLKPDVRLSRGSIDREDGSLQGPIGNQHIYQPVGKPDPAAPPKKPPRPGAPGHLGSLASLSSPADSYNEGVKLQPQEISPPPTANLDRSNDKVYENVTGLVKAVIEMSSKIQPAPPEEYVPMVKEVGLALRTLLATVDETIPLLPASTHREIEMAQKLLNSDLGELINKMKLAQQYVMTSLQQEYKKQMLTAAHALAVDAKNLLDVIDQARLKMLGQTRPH
Sequence of Albumin (Bos taurus) (P02769 whole entry, looked up): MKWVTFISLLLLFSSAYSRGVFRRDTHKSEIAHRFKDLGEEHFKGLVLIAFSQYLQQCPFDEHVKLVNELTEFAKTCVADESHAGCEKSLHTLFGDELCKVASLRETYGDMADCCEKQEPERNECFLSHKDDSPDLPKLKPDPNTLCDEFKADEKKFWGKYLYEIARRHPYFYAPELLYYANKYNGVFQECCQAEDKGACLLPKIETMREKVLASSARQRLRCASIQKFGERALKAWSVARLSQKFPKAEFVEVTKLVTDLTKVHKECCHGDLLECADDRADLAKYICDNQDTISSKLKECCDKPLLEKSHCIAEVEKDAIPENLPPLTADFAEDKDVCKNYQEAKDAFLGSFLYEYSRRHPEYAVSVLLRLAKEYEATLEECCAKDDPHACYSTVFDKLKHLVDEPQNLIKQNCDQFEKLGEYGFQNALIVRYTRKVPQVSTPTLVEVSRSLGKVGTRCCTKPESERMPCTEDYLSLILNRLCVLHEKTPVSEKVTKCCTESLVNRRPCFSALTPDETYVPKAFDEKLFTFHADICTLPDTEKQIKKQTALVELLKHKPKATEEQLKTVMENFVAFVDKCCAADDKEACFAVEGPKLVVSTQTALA
Sequence of Concanavalin-A (Canavalia ensiformis) (P02866 whole entry, looked up): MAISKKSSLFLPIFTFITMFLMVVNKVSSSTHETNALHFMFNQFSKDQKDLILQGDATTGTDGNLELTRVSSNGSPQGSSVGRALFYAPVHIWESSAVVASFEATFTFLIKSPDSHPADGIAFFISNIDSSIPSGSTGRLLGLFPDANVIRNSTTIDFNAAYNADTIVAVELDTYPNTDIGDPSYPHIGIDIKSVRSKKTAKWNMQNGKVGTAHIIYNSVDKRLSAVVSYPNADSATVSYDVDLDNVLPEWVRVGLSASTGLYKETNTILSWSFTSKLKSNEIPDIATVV

In the case of `Cc1ccc(S[C@]2(C(=O)O)CC(=O)N(Cc3ccccc3)[C@@H]2c2ccc(CO)cc2I)cc1`, the composite z-score in assay [1] was 0.258; in [3], -0.206; in assay [4], -0.13; in assay [5], 0.701; in assay [6], 0.921; in [7], 0.223. In addition, the composite z-score in assay [8] turned out to be 0.21; in assay [9], 0.347; in assay [10], 0.883; in assay [11], 2.86; in assay [12] it was 0.242; in assay [13], 0.284. The composite z-score in [14] is 0.186; in assay [15], 0.023; in assay [16], -0.697; in [18] it was -0.69; in assay [19] it was 0.189. In [2], the composite Z-score was -0.523 (inactive). The z-score in assay [17] is 0.305; in assay [20] it was -0.57 (inactive).

With `CCCC[C@@H]1C[C@H]1[C@@H](NS(=O)(=O)c1cccc2cccnc12)c1ccc(-c2ccccc2)cc1`, the composite z-score in assay [1] is 0.41; in assay [3] it was 0.106; in assay [4], -0.0817; in assay [5], 0.529; in [6], 0.92; in [7] it was -0.222. In addition, the composite z-score in [8] is -0.0217; in assay [9], -1; in assay [10], 0.119; in [11] it was 0.983; in assay [12], 1.08; in assay [13], 0.479. Besides, the composite z-score was -0.809 in assay [14]; 0.0634 in assay [15]; -1.06 in assay [16]; -0.805 in assay [18]; 0.366 in [19]. For the same compound, in assay [2], the composite Z-score was -0.325 (inactive). Moreover, the z-score was 0.164 in assay [17] and 0.633 (inactive) in assay [20].

`CCCNC(=O)[C@@H]1c2ccccc2C(=O)N(Cc2ccccc2Cl)[C@H]1c1ccc(CO)cc1`: the composite z-score was 0.414 in [1]; -0.0794 in assay [3]; -0.0631 in assay [4]; 0.585 in assay [5]; 1.86 in assay [6]; 0.779 in assay [7]. The composite z-score is 1.3 in assay [8]; 0.36 in assay [9]; 1.13 in assay [10]; 2.58 in assay [11]; 1.19 in [12]; 0.497 in [13]. The composite z-score was determined as 0.691 in assay [14]; 1.36 in assay [15]; 1.3 in assay [16]; 1.1 in [18]; 1.09 in assay [19]. Besides, in assay [2], the composite Z-score is -0.231 (inactive). The z-score in assay [17] was 3.16; in assay [20], -1.54 (inactive).

`C=C(/C(=C/C[C@@H](OC(=O)c1ccncc1)c1ccc(OCCO)cc1)c1cnc2ccccc2c1)C(C)C`: the composite z-score was 0.155 in assay [1]; 0.201 in assay [3]; -0.134 in [4]; 0.675 in [5]; -0.842 in assay [6]; 0.727 in assay [7]. The composite z-score is 1.22 in assay [8]; 0.952 in assay [9]; 1.08 in assay [10]; 1.03 in assay [11]; 1.13 in assay [12]; -0.616 in [13]. Also, the composite z-score in assay [14] was found to be 0.806; in assay [15] it was 1.43; in [16] it was 1.17; in assay [18], 1.5; in [19], 0.976. Moreover, the composite Z-score in [2] was -0.128 (inactive). In addition, the z-score is 0.809 in assay [17] and -2.06 (inactive) in [20].

Take `O=C1C[C@]2(c3ccc([N+](=O)[O-])cc3)C(=O)N(CCN3CCOCC3)c3cc(CO)ccc3[C@H]2N1CC12CC3CC(CC(C3)C1)C2`: the composite z-score is 0.89 in assay [1]; -0.185 in assay [3]; -0.174 in assay [4]; 0.185 in assay [5]; 0.253 in assay [6]; 0.713 in assay [7]. Further, the composite z-score was -0.631 in assay [8]; -1.03 in assay [9]; -0.163 in assay [10]; -0.585 in [11]; 0.275 in [12]; 0.0816 in assay [13]. For the same compound, the composite z-score in assay [14] is -0.724; in [15], -0.377; in assay [16] it was -1.54; in assay [18], -0.424; in assay [19], 0.551. The composite Z-score in assay [2] is 0.83 (inactive). For the same compound, the z-score in [17] is -0.869; in assay [20], 0.959 (inactive).

Consider `CC(CCC(=O)OC[C@H]1O[C@H](C#Cc2ccccc2)C=C[C@@H]1Oc1ccc(C)cc1)=NO[C@@H](C)c1cn([C@H](CO)Cc2ccccc2)nn1`, for which the composite z-score is 0.0449 in assay [1]; 0.0026 in [3]; -0.0907 in assay [4]; -0.122 in [5]; -0.053 in [6]; -0.592 in [7]. Moreover, the composite z-score is 0.297 in assay [8]; 0.145 in assay [9]; 0.27 in assay [10]; 1.35 in assay [11]; 0.0769 in assay [12]; 0.0915 in assay [13]. In addition, the composite z-score in [14] is 0.716; in assay [15], 0.335; in assay [16], 0.61; in [18], 0.393; in assay [19], 0.587. Moreover, in [2], the composite Z-score is -0.684 (inactive). In addition, the z-score in [17] was -0.97; in [20] it was 0.991 (inactive).
